This is an account of results in publication PMC7862700, “An all-to-all approach to the identification of sequence-specific readers for epigenetic DNA modifications on cytosine”.

What all share (experiment): DAPPL (digital affinity profiling via proximity ligation, sequencing); 10 mM Tris-HCl pH 7.5, 50 mM NaCl, 1 mM DTT, 4% glycerol, room temperature, 30 min; GST-TFs on glutathione beads, 16-mer random dsDNA library, 0.1% formaldehyde crosslink after washing; high values mean tight binding
The target in one experiment is T1, FLI1 (Homo sapiens, UniProt Q01543 1-452).
T1 sequence: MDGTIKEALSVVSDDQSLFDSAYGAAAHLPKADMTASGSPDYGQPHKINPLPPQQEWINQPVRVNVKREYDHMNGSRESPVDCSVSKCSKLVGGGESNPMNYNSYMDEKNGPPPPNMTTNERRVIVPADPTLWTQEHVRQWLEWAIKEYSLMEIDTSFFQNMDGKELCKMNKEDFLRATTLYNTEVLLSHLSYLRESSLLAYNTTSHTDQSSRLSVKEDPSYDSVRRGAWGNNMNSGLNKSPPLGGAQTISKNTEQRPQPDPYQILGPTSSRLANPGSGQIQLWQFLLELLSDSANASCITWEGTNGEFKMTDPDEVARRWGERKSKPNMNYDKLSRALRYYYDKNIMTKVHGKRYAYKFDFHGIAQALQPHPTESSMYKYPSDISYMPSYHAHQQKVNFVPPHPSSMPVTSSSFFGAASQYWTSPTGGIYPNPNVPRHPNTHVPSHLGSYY
The following applies: protein: recombinant; tags: N-terminal GST; dsDNA, one strand shown. An outline of the steps:
(§1)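 Sequencing on an Illumina NextSeq500 followed washing, crosslinking with 0.1% formaldehyde, proximity ligation (BsaI/T4 ligase, 1 h, 37 °C) and PCR amplification of pools that had been incubated for 30 min at room temperature with 200 nmole of a random double-stranded 16-mer DNA library in Tris/NaCl/DTT/glycerol buffer. Each pool held DNA-barcoded human transcription factors, expressed in yeast as GST fusions and captured on glutathione beads, plus a tag-only sample. Binding signal is a hexamer's read frequency for a factor divided by its frequency in the tag-only sample.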

For another experiment, the target named is T2, ELK1 (Homo sapiens, UniProt P19419 1-428).
T2 sequence: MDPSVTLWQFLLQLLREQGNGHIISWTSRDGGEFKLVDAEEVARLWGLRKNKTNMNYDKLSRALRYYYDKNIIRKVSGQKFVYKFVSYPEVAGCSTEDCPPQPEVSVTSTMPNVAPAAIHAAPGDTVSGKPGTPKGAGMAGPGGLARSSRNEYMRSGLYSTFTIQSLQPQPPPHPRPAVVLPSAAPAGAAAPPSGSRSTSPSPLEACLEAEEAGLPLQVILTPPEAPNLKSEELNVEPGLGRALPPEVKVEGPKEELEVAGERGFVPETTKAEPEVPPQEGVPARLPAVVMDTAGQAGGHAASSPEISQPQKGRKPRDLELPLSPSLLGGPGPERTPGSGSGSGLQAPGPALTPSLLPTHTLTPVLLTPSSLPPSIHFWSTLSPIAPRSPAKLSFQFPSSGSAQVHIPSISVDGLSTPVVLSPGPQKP
Particulars: protein: recombinant; tags: N-terminal GST; dsDNA, one strand shown. The gist of the method: as §1

The target of the next experiment is T3, GABPA (Homo sapiens, UniProt Q06546 1-454).
T3 sequence: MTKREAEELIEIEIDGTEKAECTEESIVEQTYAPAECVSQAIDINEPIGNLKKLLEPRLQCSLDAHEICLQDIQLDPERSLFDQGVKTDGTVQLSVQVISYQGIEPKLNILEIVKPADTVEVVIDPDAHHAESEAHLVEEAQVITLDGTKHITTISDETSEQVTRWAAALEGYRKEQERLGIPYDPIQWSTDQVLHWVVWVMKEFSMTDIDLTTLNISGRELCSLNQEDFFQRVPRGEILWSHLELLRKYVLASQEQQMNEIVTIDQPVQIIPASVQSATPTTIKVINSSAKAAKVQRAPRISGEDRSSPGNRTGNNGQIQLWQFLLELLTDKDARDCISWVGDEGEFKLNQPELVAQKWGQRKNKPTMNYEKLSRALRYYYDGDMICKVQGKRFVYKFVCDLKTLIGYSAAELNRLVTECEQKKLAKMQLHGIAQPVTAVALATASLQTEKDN
Particulars: protein: recombinant; tags: N-terminal GST; dsDNA, one strand shown. An outline of the steps:
as §1

The target of the next experiment is T4, ERG (Homo sapiens, UniProt P11308 1-479).
T4 sequence: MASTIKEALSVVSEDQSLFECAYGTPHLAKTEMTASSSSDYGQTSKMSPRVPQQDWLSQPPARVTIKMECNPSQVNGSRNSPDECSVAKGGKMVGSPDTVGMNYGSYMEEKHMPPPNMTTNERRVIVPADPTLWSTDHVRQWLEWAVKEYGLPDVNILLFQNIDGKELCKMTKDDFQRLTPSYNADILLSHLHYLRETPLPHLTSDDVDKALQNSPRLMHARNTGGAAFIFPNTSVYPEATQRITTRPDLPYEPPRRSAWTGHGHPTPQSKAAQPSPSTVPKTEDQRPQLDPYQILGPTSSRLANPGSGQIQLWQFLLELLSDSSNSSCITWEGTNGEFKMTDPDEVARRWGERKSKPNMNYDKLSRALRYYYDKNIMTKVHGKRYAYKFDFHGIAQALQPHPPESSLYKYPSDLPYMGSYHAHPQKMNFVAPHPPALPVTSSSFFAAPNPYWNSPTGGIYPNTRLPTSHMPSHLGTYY
The following applies: protein: recombinant; tags: N-terminal GST; dsDNA, one strand shown. An outline of the steps:
as §1

The target in a further experiment is ELF1 (Homo sapiens, UniProt P32519 1-619). Particulars: protein: recombinant; tags: N-terminal GST; dsDNA, one strand shown. The gist of the method:
as §1

The target in the next experiment is T5, EHF (Homo sapiens, UniProt Q9NZC4 1-300).
T5 sequence: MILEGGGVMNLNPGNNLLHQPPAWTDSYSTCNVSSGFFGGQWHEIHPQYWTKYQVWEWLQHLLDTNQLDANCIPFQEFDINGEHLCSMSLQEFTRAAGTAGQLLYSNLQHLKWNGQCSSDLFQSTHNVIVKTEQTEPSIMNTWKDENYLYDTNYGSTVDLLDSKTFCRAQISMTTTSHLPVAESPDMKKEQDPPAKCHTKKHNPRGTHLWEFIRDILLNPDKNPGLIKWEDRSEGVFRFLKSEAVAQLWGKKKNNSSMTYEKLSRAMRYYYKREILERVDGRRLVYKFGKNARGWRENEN
Particulars: protein: recombinant; tags: N-terminal GST; dsDNA, one strand shown. The gist of the method:
as §1

Another experiment has as its target SPI1 (Homo sapiens, UniProt P17947 1-270). The following applies: protein: recombinant; tags: N-terminal GST; dsDNA, one strand shown. The gist of the method: as §1
The next experiment addresses SPIB (Homo sapiens, UniProt Q01892 1-262). Particulars: protein: recombinant; tags: N-terminal GST; dsDNA, one strand shown. The gist of the method: as §1
The target of another experiment is T6, ELK3 (Homo sapiens, UniProt P41970 1-407).
T6 sequence: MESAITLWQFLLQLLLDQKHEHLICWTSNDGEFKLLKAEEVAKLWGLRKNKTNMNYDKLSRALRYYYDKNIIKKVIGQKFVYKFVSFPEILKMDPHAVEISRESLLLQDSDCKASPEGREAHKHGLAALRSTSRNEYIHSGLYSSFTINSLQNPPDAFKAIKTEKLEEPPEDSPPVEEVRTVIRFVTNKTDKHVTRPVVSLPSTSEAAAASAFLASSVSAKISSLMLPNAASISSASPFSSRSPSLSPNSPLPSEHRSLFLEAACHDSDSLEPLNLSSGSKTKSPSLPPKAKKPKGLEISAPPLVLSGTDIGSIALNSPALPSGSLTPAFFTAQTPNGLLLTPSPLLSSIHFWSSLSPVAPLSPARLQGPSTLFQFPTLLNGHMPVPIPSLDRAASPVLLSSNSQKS
Particulars: protein: recombinant; tags: N-terminal GST; dsDNA, one strand shown. An outline of the steps:
as §1

Another experiment has as its target T7, FEV (Homo sapiens, UniProt Q99581 1-238).
T7 sequence: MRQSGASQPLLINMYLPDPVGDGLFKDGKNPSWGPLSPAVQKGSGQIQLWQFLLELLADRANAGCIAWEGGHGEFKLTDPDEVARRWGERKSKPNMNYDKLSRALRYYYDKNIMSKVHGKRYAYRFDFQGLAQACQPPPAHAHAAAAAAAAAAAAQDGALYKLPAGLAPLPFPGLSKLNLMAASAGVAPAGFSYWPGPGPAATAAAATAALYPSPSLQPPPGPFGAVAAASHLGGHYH
Particulars: protein: recombinant; tags: N-terminal GST; dsDNA, one strand shown. The gist of the method: as §1

A further experiment addresses ETV5 (Homo sapiens, UniProt P41161 1-510). The following applies: protein: recombinant; tags: N-terminal GST; dsDNA, one strand shown. The gist of the method: as §1
A further experiment concerns the target HSF1 (Homo sapiens, UniProt Q00613 1-529). The following applies: protein: recombinant; tags: N-terminal GST; chain copies: 3; dsDNA, one strand shown. The gist of the method:
as §1

The next experiment deals with T8, SPIC (Homo sapiens, UniProt Q8N5J4 1-248).
T8 sequence: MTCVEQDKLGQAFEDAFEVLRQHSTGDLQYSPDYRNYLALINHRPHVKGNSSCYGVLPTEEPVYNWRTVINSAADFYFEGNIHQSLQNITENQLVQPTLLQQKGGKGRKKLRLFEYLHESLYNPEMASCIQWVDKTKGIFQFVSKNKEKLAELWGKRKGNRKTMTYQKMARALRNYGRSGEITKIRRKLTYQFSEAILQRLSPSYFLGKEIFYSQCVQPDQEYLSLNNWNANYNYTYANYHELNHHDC
Particulars: protein: recombinant; tags: N-terminal GST; dsDNA, one strand shown. An outline of the steps:
as §1

The target in the next experiment is ELF4 (Homo sapiens, UniProt Q99607 1-663). The following applies: protein: recombinant; tags: N-terminal GST; dsDNA, one strand shown. The gist of the method: as §1
The target of another experiment is T9, ELK4 (Homo sapiens, UniProt P28324-2 1-405).
T9 sequence: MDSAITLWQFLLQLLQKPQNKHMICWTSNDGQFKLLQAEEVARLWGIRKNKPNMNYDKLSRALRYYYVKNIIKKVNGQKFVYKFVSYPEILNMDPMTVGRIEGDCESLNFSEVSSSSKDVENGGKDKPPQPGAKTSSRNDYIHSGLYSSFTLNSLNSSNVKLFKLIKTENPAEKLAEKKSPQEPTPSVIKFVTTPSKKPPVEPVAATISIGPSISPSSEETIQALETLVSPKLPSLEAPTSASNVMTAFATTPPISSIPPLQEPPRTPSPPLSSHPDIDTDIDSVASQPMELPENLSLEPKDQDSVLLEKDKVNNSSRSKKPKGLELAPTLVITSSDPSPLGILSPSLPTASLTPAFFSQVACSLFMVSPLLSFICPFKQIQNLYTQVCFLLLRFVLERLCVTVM
The following applies: protein: recombinant; tags: N-terminal GST; dsDNA, one strand shown. The gist of the method: as §1

For the next experiment, the target named is T10, ETV2 (Homo sapiens, UniProt O00321 1-342).
T10 sequence: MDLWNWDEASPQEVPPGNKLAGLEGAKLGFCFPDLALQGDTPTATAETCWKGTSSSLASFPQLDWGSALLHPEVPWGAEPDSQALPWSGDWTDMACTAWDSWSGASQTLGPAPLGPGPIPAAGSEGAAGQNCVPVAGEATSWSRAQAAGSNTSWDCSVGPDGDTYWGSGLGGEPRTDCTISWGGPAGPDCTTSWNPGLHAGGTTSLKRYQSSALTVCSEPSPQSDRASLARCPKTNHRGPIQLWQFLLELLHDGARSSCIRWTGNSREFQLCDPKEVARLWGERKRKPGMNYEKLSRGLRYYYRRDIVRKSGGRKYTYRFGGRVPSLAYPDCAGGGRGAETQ
The following applies: protein: recombinant; tags: N-terminal GST; dsDNA, one strand shown. An outline of the steps: as §1

The next experiment has as its target T11, ELF3 (Homo sapiens, UniProt P78545 1-371).
T11 sequence: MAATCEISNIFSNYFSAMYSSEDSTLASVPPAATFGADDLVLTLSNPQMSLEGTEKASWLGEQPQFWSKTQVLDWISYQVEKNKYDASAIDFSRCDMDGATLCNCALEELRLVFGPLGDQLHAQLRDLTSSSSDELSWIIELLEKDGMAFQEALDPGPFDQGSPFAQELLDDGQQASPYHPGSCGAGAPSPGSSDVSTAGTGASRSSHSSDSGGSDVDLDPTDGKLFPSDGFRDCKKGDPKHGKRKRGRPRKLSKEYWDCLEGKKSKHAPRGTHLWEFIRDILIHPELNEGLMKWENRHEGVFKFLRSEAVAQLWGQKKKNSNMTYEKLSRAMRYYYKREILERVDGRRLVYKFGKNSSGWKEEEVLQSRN
Particulars: protein: recombinant; tags: N-terminal GST; dsDNA, one strand shown. An outline of the steps:
as §1

Another experiment concerns the target ETV1 (Homo sapiens, UniProt P50549 1-477). Particulars: protein: recombinant; tags: N-terminal GST; dsDNA, one strand shown. An outline of the steps: as §1

Chain of SPIB (Q01892 whole entry): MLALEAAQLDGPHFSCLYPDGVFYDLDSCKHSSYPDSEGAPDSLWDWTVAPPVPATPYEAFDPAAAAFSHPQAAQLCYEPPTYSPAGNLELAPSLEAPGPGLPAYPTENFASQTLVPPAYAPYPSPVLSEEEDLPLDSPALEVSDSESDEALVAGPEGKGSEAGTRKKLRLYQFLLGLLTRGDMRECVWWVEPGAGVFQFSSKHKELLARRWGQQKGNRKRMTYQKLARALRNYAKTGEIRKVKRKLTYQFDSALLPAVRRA
Chain of ELF1 (P32519 whole entry): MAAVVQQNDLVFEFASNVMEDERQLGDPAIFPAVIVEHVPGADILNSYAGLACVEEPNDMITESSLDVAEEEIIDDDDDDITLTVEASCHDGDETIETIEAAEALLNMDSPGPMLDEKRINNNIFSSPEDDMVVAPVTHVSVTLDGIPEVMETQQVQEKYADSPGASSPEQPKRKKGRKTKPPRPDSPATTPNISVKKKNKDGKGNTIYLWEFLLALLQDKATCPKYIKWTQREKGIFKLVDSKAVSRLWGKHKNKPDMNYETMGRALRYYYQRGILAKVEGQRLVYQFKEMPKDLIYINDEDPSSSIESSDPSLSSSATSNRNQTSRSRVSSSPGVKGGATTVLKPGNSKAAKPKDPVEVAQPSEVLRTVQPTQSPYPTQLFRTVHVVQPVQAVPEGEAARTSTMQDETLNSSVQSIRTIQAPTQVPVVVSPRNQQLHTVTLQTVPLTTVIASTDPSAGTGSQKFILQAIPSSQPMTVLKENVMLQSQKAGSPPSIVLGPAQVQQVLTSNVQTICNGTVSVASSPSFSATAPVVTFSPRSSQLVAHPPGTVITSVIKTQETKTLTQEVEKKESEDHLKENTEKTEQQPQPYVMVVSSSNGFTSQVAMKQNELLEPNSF
Chain of HSF1 (Q00613 whole entry): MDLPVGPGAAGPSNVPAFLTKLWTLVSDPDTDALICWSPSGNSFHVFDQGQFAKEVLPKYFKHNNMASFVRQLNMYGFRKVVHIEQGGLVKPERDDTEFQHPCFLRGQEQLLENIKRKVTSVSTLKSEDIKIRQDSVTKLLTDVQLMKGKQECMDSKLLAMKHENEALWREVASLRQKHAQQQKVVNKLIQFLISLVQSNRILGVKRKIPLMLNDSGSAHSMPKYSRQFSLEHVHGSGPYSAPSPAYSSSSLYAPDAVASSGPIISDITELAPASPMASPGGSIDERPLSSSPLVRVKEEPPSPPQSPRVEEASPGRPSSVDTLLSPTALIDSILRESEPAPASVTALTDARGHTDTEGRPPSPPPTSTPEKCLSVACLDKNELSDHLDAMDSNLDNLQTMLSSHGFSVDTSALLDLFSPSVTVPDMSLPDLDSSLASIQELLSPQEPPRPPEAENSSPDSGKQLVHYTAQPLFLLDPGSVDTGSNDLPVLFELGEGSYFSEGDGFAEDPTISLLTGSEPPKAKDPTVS
Chain of ETV5 (P41161 whole entry): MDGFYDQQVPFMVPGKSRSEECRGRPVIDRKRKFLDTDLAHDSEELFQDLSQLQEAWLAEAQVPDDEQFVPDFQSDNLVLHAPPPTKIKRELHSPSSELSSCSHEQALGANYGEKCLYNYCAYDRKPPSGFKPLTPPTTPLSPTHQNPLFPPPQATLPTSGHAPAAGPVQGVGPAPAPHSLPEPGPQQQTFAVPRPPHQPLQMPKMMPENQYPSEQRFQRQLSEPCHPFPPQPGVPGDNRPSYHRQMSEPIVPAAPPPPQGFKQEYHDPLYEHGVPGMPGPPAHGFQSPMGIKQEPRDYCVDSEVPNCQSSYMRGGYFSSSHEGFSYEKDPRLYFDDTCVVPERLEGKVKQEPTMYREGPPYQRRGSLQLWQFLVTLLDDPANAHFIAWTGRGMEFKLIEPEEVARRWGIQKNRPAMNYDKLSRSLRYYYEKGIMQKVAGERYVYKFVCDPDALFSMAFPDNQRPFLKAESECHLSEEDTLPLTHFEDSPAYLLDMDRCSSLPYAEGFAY
Chain of ETV1 (P50549 whole entry): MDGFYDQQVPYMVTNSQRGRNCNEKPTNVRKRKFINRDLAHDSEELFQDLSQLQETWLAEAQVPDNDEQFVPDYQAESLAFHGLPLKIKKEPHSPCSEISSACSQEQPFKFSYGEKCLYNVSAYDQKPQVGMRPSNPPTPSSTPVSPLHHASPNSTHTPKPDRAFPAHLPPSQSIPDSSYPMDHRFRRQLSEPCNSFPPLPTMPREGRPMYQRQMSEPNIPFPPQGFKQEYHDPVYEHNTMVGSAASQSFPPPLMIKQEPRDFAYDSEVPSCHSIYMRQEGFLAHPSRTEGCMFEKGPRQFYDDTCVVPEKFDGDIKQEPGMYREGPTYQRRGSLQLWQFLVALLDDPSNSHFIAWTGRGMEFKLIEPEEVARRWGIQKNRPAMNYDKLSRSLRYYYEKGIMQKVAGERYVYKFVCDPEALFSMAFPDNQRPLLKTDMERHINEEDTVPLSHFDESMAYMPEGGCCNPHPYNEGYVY
Chain of ELF4 (Q99607 whole entry): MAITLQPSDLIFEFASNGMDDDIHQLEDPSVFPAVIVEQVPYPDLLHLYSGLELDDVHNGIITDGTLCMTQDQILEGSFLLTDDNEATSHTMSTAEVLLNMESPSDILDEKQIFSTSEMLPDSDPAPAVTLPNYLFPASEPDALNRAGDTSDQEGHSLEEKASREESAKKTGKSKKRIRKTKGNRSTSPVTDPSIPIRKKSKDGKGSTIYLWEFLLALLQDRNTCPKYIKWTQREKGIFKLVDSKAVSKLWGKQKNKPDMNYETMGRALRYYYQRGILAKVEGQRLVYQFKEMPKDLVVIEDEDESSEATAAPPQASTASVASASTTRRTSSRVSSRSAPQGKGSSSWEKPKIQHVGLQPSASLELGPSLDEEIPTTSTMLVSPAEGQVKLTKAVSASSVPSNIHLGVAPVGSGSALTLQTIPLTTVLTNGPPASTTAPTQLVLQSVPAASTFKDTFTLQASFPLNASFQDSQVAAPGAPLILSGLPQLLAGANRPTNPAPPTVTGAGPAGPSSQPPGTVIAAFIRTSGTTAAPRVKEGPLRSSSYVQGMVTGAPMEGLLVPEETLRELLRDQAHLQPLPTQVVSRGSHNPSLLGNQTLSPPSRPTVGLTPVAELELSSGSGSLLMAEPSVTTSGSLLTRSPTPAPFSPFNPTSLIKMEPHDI

With AACAAG, the binding signal with FLI1 is 1.08 fold enrichment (6-mer frequency, TF over GST control); with ELK1, 1.08 fold enrichment (6-mer frequency, TF over GST control); in the experiment with GABPA, 1.15 fold enrichment (6-mer frequency, TF over GST control); with ERG, 1.14 fold enrichment (6-mer frequency, TF over GST control); with ELF1, 1.13 fold enrichment (6-mer frequency, TF over GST control); in the experiment with EHF it was 1.17 fold enrichment (6-mer frequency, TF over GST control). Further, the binding signal in the experiment with SPI1 is 1.04 fold enrichment (6-mer frequency, TF over GST control); with SPIB, 1.06 fold enrichment (6-mer frequency, TF over GST control); in the experiment with ELK3, 1.22 fold enrichment (6-mer frequency, TF over GST control); with FEV it was 1.03 fold enrichment (6-mer frequency, TF over GST control); in the experiment with ETV5, 1.14 fold enrichment (6-mer frequency, TF over GST control); with HSF1, 1.03 fold enrichment (6-mer frequency, TF over GST control). Also, the binding signal with SPIC was 1.15 fold enrichment (6-mer frequency, TF over GST control); with ELF4, 1.17 fold enrichment (6-mer frequency, TF over GST control); in the experiment with ELK4, 1.01 fold enrichment (6-mer frequency, TF over GST control); with ETV2, 1 fold enrichment (6-mer frequency, TF over GST control); with ELF3, 1.26 fold enrichment (6-mer frequency, TF over GST control); in the experiment with ETV1, 1.13 fold enrichment (6-mer frequency, TF over GST control).
